Bioassay records as filed in PubChem.
Shown are actives, neighbours in structure and some others; about 7.5% of the full set was active somewhere.
HCV inh – inhibitors of hepatitis C virus infection. Huh7.5.1 HCVcc-Cre infection, luciferase reporter, 44 h. Potency, µM (top dose mostly 41.8 µM), inactives show at the top dose activity change, negative = inhibition, usual class: inhibitors. hit rate 3.4% among 340,000; also: potency is read from the fitted curve at half-maximal effect
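A cell-based infection assay in which seeded cells (1,000 per well) receive test compound after 4 h, are inoculated with HCVcc-Cre at approximately 0.5 moi, and are incubated 44 h before luminescence detection.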
FBPA Giardia inh – Giardia lamblia aldolase inhibition; purified Giardia FBPA; hit rate 0.71% among 290,000; AID 2451; Potency, µM (top dose mostly 59.6 µM), inactives show at the highest dose activity, negative = inhibition, usual class: inhibitors; also: potency is read from the fitted curve at half-maximal effect; nearly all actives have a fitted effect of over 55% in size
Target sequence (A8B2U2 whole entry, looked up): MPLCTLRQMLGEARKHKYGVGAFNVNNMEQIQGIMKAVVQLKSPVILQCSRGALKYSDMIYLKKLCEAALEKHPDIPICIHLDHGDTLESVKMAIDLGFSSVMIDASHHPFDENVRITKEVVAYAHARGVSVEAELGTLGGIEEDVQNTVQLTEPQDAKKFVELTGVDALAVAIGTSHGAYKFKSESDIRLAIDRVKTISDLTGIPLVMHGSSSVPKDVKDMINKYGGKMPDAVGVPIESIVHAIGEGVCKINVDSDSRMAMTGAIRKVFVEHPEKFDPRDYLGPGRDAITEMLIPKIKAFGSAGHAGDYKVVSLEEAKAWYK
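40 nM FBPA preincubated 10 min at RT with compound (up to 57.5 uM final), then substrate plus GAPDH/TPI/NAD/arsenate coupling and diaphorase/resazurin added. Fluorescence read after 20 min at RT, 525/598 nm.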
FMDV inh – antivirals against foot and mouth disease virus. FMDV antiviral cell-based qHTS. Potency, µM (top dose mostly 57.9 µM), without a hit: at the highest dose activity change, negative = inhibition, usual class: inhibitors. hit rate 1.2% among 410,000. AID 1159524; calls by dose curve; tested in HEK293T cells; also: read-out not given here; potency is read from the fitted curve at half-maximal effect; nearly all actives have a fitted effect of over 45% in size
HCMV inh – blocks human cytomegalovirus replication; hit rate 4.5% among 410,000; activity change, negative = inhibition, % at 57.5 µM; HFF cells, HCMV-luciferase reporter, 72 h; stronger effect = lower value; in the data active = activity change below about -60%; inconclusive = no clear call, values can overlap the other calls; inactive = above about -39%
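Compounds were evaluated in HFFs infected with an HCMV luciferase reporter virus (MOI 1 PFU/cell). Luciferase in lysates collected 72 h post infection served as the replication measure.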
VACV mCherry inh – vaccinia inhibition (mCherry reporter). Vaccinia virus mCherry reporter infection, fluorescence. Potency, µM (top dose mostly 36.5 µM), without a hit: top-dose activity change, negative = inhibition, actives largely listed as inhibitors. hit rate 0.63% among 310,000. AID 720579; calls by dose curve; tested in A549 cells; also: potency is read from the fitted curve at half-maximal effect; nearly all actives have a fitted effect of over 35% in size
VACV Venus inh – inhibitors of vaccinia virus (Venus reporter); Vaccinia virus Venus reporter expression, fluorescence; Potency, µM (titrated, usually from 36.5 µM), for the others: at the highest dose activity change, negative = inhibition, actives largely listed as inhibitors; hit rate 0.46% among 330,000; AID 720580; calls by dose curve; tested in A549 cells; also: potency is read from the fitted curve at half-maximal effect; nearly all actives have a fitted effect of over 30% in size
* hit, by the source's call; i = inactive; ? = inconclusive; . = no result shown; ! = a repeat was not active; [ ] = dose if it differs, or a comment. Unless noted, calls follow the shape of the dose curve; as a rule, active = well fitted curve in the direction sought with a large enough effect; inconclusive = small, poorly fitted or top-dose-only effect, or another doubt; inactive = no such curve, though single readings can be large; an effect the other way counts as inactive or inconclusive. % is scaled to controls: 0 for no effect and ±100 for the full control effect.

SMILES	HCV inh	FBPA Giardia inh	FMDV inh	HCMV inh	VACV mCherry inh	VACV Venus inh
CCOc1ccc(-n2cc(-c3ccccc3)c3c(N4CCC(C)CC4)ncnc32)cc1	.	.	-18.9%	-62.6*	i	-16.7%
Cc1sc2ncnc(NCC(O)c3ccccc3)c2c1C (stereo not given)	11.2µM*	.	-27.4%	-73.8*	i	-14.8%
Cc1ccc(NC(=O)CS(=O)CC(=O)N(CC(=O)NC(C)(C)C)c2cccc(C)c2C)cc1 (stereo not given)	19.1%	1.0%	-1.5%	19.5	-24.8%	-17.1%
Clc1cccc(N2CCN(c3ncnc4c3nc3n4CCCCC3)CC2)c1	.	.	11.2µM*	-73.1*	?	-20.8%
CN(CCc1ccccn1)C(=O)CCC1CCCN(C(=O)CN2CCCCCC2)C1 (stereo not given)	2.5%	-0.6%	-4.5%	-21.8	-22.8%	-13.4%
Cc1cccc(Oc2ccc(N)cc2)c1	?	-6.3%	0.0%	60.6	.	.
O=C(Nc1ccc(OCC(F)(F)C(F)F)c(C(F)(F)F)c1)c1ccc(Cl)cc1	7.94µM*	.	?	-94.9*	?	?
C[C@]1(O)CC(=O)C=C[C@H]1Nc1ccccc1	-14.1%	.	25.1µM*	?	?	?
O=C(c1ccccc1)C(I)(I)N1CCOCC1	.	.	.	.	38.1%	-11.2%
CN1CCN(CC(=O)N2CCn3c4c(c5cc(C6CCCCC6)ccc53)CCCC42)CC1 (stereo not given)	7.94µM*	0.0%	?	.	11.2µM*	?
COc1ccc(C=CC(=O)c2ccc(OC)c(OC)c2O)cc1OC	-20.4%	.	?	19.0	-2.5%	-4.1%
O=[N+]([O-])c1ccc(-c2nc(C(Cl)Cl)c3ccccc3n2)cc1	2µM*	5.6%	-11.9%	-102.4*	-17.1%	-15.2%
COc1ccc(OC)c(/C=N/N2CCN(c3ccc(Cl)cc3)CC2)c1	-4.1%	4.5%	-10.9%	.	.	.
COc1ccc(OC)c(C2C(C(=O)c3ccco3)=C(O)C(=O)N2CC2CCCO2)c1 (stereo not given)	17.8%	-23.0%	23.7%	-5.0	-8.8%	-3.2%
C=C(C(=O)c1ccccc1)C(NC(C)(C)C)c1ccccc1 (stereo not given)	3.55µM*	.	10µM*	-98.0*	17.8µM*	?
O=C(NCc1cccc(Cl)c1)c1oc(=O)c2ccccc2c1-c1ccccc1	.	.	-11.8%	-68.7*	-2.8%	-3.5%
Cc1ccccc1C(=O)Nc1cc(-c2cc(C(C)(C)C)oc2C)nn1C	?	-3.5%	-29.1%	-62.8*	-2.0%[7.34 µM]	-14.4%[7.34 µM]
C=CCNc1nc(-c2ccc([N+](=O)[O-])cc2)cs1	?	-3.8%	-2.8%	-69.3*	?	-23.2%
CN(c1ccccc1)c1nc(N)c([N+](=O)[O-])c(Nc2ccc(F)cc2)n1	?	-4.6%	-14.9%	-14.5	.	.
O=C(C1CCCN(S(=O)(=O)c2cccc3nonc23)C1)N1CCN(c2cccc(C(F)(F)F)c2)CC1 (stereo not given)	.	.	?	-15.0	-26.7%	-26.2%
COc1cc(/C=N/Nc2ccc(C(=O)O)cc2)cc(OC)c1OC	29.7%	-1.2%	12.8%	69.1	.	.
CCN1C(=NCc2cccc(C(F)(F)F)c2)N[C@@H](c2cccc(C(F)(F)F)c2)C(C(=O)OC)=C1C	.	.	.	.	-17.6%	?
CCN1CCN(CCNC(=O)c2ccc(/C=C3/Sc4ccccc4N(Cc4ccccc4C)C3=O)cc2)CC1	6.31µM*	-2.7%	0.9%	-62.6*	?	?
CCN(CC)c1ccc(S(=O)(=O)N2CCOCC2)cc1NC(=O)COC(=O)/C=C/c1ccc(C)o1	?	.	-11.1%	-19.6	-20.8%	-8.1%
N#Cc1sc2nc3c(cc2c1N)CCCC3	1.5%	0.3%	0.3%	-64.2*	-6.8%	-20.3%
SMILES	HCV inh	FBPA Giardia inh	FMDV inh	HCMV inh	VACV mCherry inh	VACV Venus inh
O=C(Nc1nc(-c2ccccc2)cs1)c1cccnc1	?	3.4%	-19.4%	56.8	?	-26.0%
CC(C)(C)OC(=O)N1Cc2[nH]c3ccccc3c2C[C@@H]1C(=O)O	19.7%	.	-13.9%	-1.6	.	.
Cn1c2ccccc2c(=O)c2c(=O)n(C3CCCCCC3)c(C3CCCCC3)nc21	0.8%	3.3%	25.1µM*	-25.9	i	-12.6%
COc1cc(/C=C/C(=O)c2ccc([N+](=O)[O-])o2)ccc1O	?	.	?	-77.0*	?	?
O=C(O)c1ccc(NC(=O)c2cn(-c3ccccc3)nc2-c2ccc(Br)cc2)cc1	9.6%	-7.8%	-1.2%	-63.6*!	-6.8%[7.34 µM]	6.3%
O=C(Nc1sc2c(c1-c1nc3ccccc3[nH]1)CCCC2)C1CCCC1	?	-7.3%	-2.4%	-13.3	-28.6%	-21.7%
CC(C)CC(=O)N1c2nc(C(C)C)nn2C2(CCCCC2)[C@@H]2CCCC[C@@H]21	.	.	0.0%	40.3	-1.6%	-2.5%
CNS(=O)(=O)c1ccc(NC(=O)c2cc(-c3ccncc3)nc3ccc(Cl)cc23)cc1	.	5.3%	0.6%	?	i	-9.4%
CCN1CCN(C(=O)c2cnn(-c3ncc4c(n3)-c3ccccc3CCC4)c2COC)CC1	.	.	8.5%	.	-1.2%	-18.5%
Cc1ccc(C2C=C(c3ccccc3)Nc3nc(N4C(=O)CCC4=O)nn32)cc1 (stereo not given)	-3.5%	-13.6%	1.1%	-61.9*	-20.2%	-10.0%
CCc1ccccc1NC(=O)CC(c1ccc(F)cc1)N1Cc2ccccc2C1=O (stereo not given)	.	.	9.8%	-25.8	-20.9%	-7.6%
CCOc1ccc(NC(=O)C(Cc2ccccc2)N2C(=O)c3cccc4cccc(c34)C2=O)cc1 (stereo not given)	?	0.6%	-9.4%	-99.2*	i	59.9%
CCN(CC)S(=O)(=O)c1ccc(NC2c3ccccc3C(=O)N2c2ccc(C)cn2)cc1 (stereo not given)	14.1µM*	-19.9%	27.0%	49.2	-10.0%	-4.3%
Cc1cc(=O)c2cc(C(=O)Nc3ccc(F)cc3)ccc2[nH]1	.	.	-7.2%	5.5	-4.8%	-10.0%
CCOC(=O)C1CCCN(C(=O)/C=C/c2ccc(Cl)cc2)C1 (stereo not given)	-2.5%	-0.1%	-22.1%	-26.0	.	.
O=C(C1CCN(C2CCN(Cc3ccc4c(c3)CCO4)CC2)CC1)N1CCCC1	?	0.1%	-24.0%	-19.9	-12.3%	-15.9%
Cc1cc(Nc2cccc(O)c2)c2ccccc2n1	.	-0.7%	.	.	.	.
Cn1c(=O)oc2cc(S(=O)(=O)N3CCCC(C(=O)N4CCN(c5ccccc5F)CC4)C3)ccc21 (stereo not given)	.	.	20µM*	-6.4	-13.3%	-13.9%
CC1(C(=O)Nc2ccc3ccccc3c2)CCc2nc3ccccc3n21 (stereo not given)	.	.	.	22.0	.	.
Cc1ccc2c(c1)C(c1ccc(F)cc1)N(C(=O)c1cccc(C(F)(F)F)c1)CC(=O)N2 (stereo not given)	.	.	22.6%	-107.0*	-12.1%	-10.8%
COc1ccc(S(=O)(=O)NCc2cccnc2)cc1NC(=O)c1ccccc1	-7.5%	2.9%	82.6%	-31.5	-8.3%	-8.6%
CCC(SC1=NCCS1)C(=O)Nc1nnc(-c2ccccc2OC)s1 (stereo not given)	13.0%	-11.1%	-5.5%	-97.3*	?	?
O=C(Nc1nccs1)c1ccc(-c2ccc(F)c(Cl)c2)o1	22.4µM*	.	12.3%	18.2	.	.
